This is part of a sample that, as a whole, favours compounds with a hit. Of some 83,000 tested, about 20% had one in any assay.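 Cells were grown in 96-well plates and exposed to the test compound at a single concentration for 48 hours; results are reported as percent growth, with values below 10 considered active.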 Calls of active or inactive are those of the source.
Each compound was assayed on HCT-15 colon (assay: NCI-60 one-dose screen, 48 h (100 = growth as untreated, 0 = no growth, -100 = all killed)). Conditions: 10 µM unless noted.

| SMILES | growth |
| --- | --- |
| O=C(Nc1ccc(CN2CCOCC2)c(C(F)(F)F)c1)c1nc2ccc3[nH]ncc3c2c2c1CCCC2 | 82.4% (inactive) |
| CC(C)[C@H]1CCC2=C3CC[C@]45OC(=O)[C@@]6(CCC(C)(C)C[C@H]64)CC[C@@]5(C)[C@]3(C)CC[C@@]21C | 85.8% [100 µM] (inactive) |
| Cc1ccc2c(c1)/C(=N\N=C/c1cn(C(C)C)c3ccccc13)C(=O)N2 | 28.6% (inactive) |
| COc1ccc(C(=O)c2nccc3cc(OC)c(OC)cc23)cc1OC | 96.7% (inactive) |
| Nc1cc(C(=O)O)[nH]c(=S)n1 | 101% (inactive) |
| CC1(C)CC[C@]2(C(=O)O)CC[C@]3(C)C(=CC[C@@H]4[C@@]5(C)C/C(=C/c6cccnc6)[C@H](O)C(C)(C)[C@@H]5CC[C@]43C)[C@@H]2C1 | -5.12% [100 µM] (active) |
| ClC1=C(Cl)C(Cl)=C(Cl)C1=Cc1ccccc1 | -55.1% (active) |
| CCCCC(CCCCCC(CCCC)C1NC(C)Cc2cc(OC)c(OC)cc21)C1NC(C)Cc2cc(OC)c(OC)cc21 (stereo not drawn) | -95.5% (active) |
| COc1ccccc1S(=O)Nc1ccccc1 (stereo not drawn) | 102% (inactive) |
| Cc1cnc(N)nc1OCC(C)(C)CNC(=O)c1cccc(-c2ccc(S(=O)(=O)Nc3ccc4c(c3)N(C(=O)C3CC3)CCC4)cc2)c1 | 67.6% (inactive) |
| C=C(C)[C@@H]1CC[C@]2(COC(=O)c3ccccc3C(=O)O)CC[C@]3(C)[C@H](CC[C@@H]4[C@@]5(C)CC[C@H](OC(=O)c6ccccc6C(=O)O)C(C)(C)[C@@H]5CC[C@]43C)[C@@H]12 | 18.1% [100 µM] (inactive) |
| Cc1cc(N2CCCCCC2)nc(N2CCN(CC(=O)Nc3ccc4c(ccn4Cc4ccccc4)c3)CC2)n1 | 30.8% (inactive) |
| CC1(C)C(=O)/C(=C\c2cccnc2)C[C@]2(C)[C@H]3CC[C@@H]4[C@H]5[C@H](C(=O)/C=C/c6cccnc6)CC[C@]5(C(=O)O)CC[C@@]4(C)[C@]3(C)CC[C@@H]12 | -74.6% [100 µM] (active) |
| CCN(CC)CCSC(=O)C(O)(c1ccccc1)C1CCCC1 (stereo not drawn) | 98.6% (inactive) |
| O=C(NNc1ccc(-c2ccccc2)nn1)c1ccccc1 | 103% (inactive) |
| Cc1cc2c(C(C)C)c(O)c(O)c(C=NCc3ccoc3)c2c(O)c1-c1c(C)cc2c(C(C)C)c(O)c(O)c(C=NCc3ccco3)c2c1O | 19.5% (inactive) |
| c1ccc(-c2nnc(-c3c[nH]c4ncccc34)s2)cc1 | 83.4% (inactive) |
| Cc1ccc(-c2cc(-c3ccc(C)cc3)nc(NCCNc3ccnc4cc(Cl)ccc34)n2)cc1 | -84.9% (active) |
| Cn1cc(-c2noc(C(=O)c3cn(C)c4ncccc34)n2)c2ccccc21 | 65.2% (inactive) |

| SMILES | growth |
| --- | --- |
| Cc1cc(NN=C(c2ccc(O)cc2)c2ccc(O)cc2)c([N+](=O)[O-])cc1[N+](=O)[O-] | 46.3% (inactive) |
| O=C(C[n+]1ccn(CC(OCc2ccc(Cl)cc2Cl)c2ccc(Cl)cc2Cl)c1)c1ccc(F)cc1 (stereo not drawn) | 75.7% (inactive) |
| COc1cc(-c2nc(SCCC(C)C)nc(Nc3ccc(S(N)(=O)=O)cc3)c2C#N)cc(OC)c1OC | 14% (inactive) |
| CC(C)=CCC[C@](C)(O)[C@H]1CC[C@]2(C)[C@@H]1CC[C@@H]1[C@@]3(C)CC[C@H](OC(=O)CCC(=O)O)C(C)(C)[C@@H]3CC[C@]12C | 19.3% [100 µM] (inactive) |
| C=C(C)[C@@H]1CC[C@]2(C)[C@H](CC[C@@H]3[C@@H]([C@@](C)(O)CCC=C(C)C)CC[C@]32C)[C@@]1(C)CCC(=O)O | -15.9% [100 µM] (active) |
| O=C(CCN1CCCCC1)c1ccc2ccccc2c1 | 103% (inactive) |
| O=C(N/N=C/c1c(Cl)cccc1Cl)c1cccc(Nc2ccnc(C(F)(F)F)c2)c1 | 78.5% (inactive) |
| CCc1ccc(C2=C/C(=C/c3ccccc3)C(=O)N2CCc2ccc(S(N)(=O)=O)cc2)cc1 | 108% (inactive) |
| COc1cc2c(cc1OCCCCCOc1ccc(-n3c(C)nc4ccccc4c3=O)cc1)N=C[C@@H]1CCCN1C2=O | 9.39% (active) |
| CCN(CCO)CCC(=O)c1ccc([N+](=O)[O-])cc1 | 101% (inactive) |
| COc1c(B(O)O)cccc1-c1nc2ccc3[nH]ncc3c2c2c1CCC2 | 54.7% (inactive) |
| Cc1ccc(-c2cc(O)c(-c3ccc(C)cc3C)cc2O)c(C)c1 | 29.5% (inactive) |
| C=C(C)[C@@H]1CC[C@]2(c3ncc(C)o3)CC[C@]3(C)[C@H](CC[C@@H]4[C@@](C)(CCC#N)[C@H](C(=C)C)CC[C@]43C)[C@@H]12 | -69.3% [100 µM] (active) |
| Nc1nc(Nc2ccccc2)c2ncn(Cc3ccc4c(c3)OCO4)c2n1 | 23.1% (inactive) |
| CC(=O)OC[C@]12CC[C@@H](C(=O)CBr)[C@@H]1[C@H]1CC[C@@H]3[C@@]4(C)CCCNC(C)(C)[C@@H]4CC[C@@]3(C)[C@]1(C)CC2 | -74.7% [100 µM] (active) |
| C[C@@H]1C[C@H]2C(=O)O[C@@H](C)[C@H](NC(=O)[C@H](Cc3cc(F)cc(F)c3)NC(=O)Nc3ccc(Cl)cc3F)C(=O)N3C[C@H](O)C[C@H]3C(=O)N3CCN(C)C[C@H]3C(=O)N[C@@H](C)C(=O)N2C1 | 107% (inactive) |
| COC(=O)C(=Cc1ccccc1[N+](=O)[O-])C(=O)OC | 19.8% (inactive) |
| CC1Cc2c(Cl)ncnc2N(C)c2ccc(Cl)cc21 (stereo not drawn) | 6.68% (active) |
| CC1(C(=O)O)CCC(N)(C(=O)O)C1(C)C (stereo not drawn) | 106% (inactive) |

— PubChem BioAssay (NCI)
